CHRM1 antagonist = human M1 muscarinic receptor antagonists, primary screen, CHO-K1 cells, Fluo-8 calcium fluorescence, 1536-well; Muscarinic acetylcholine receptor M1 (Homo sapiens), P11229; CHO-K1 hM1, ACh EC80 antagonist; inhibition, % at 3 µM; 360,000 compounds, 1.3% hits; AID 588852, 2011;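 active means percent inhibition above its own plate's cutoff, namely the mean of that plate's compound wells plus 3 SD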;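 further: peak over basal fluorescence ratio during 140 s after agonist addition; 0% = ACh EC80 plus DMSO and 100% = DMSO alone without agonist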
CHRM1 PAM = human M1 muscarinic receptor positive allosteric modulators, primary screen, CHO-K1 cells, Fluo-8 calcium fluorescence, 1536-well | CHO-K1 hM1, ACh EC20; 0% = ACh EC20, 100% = maximal ACh | activation, % at 3 µM | 360,000 compounds, 0.088% hits | AID 588819, 2011; in the data active means activation above about 19%, passing the limit was not always enough
CHRM4 PAM = human M4 muscarinic receptor positive allosteric modulators, primary screen, CHO-K1 cells, Fluo-8 calcium fluorescence; Muscarinic acetylcholine receptor M4 (Homo sapiens), P08173; CHO-K1 hM4/Gqi5, ACh EC20; 0% = ACh EC20, 100% = maximal ACh; activation, % at 3 µM; 360,000 compounds, 0.4% hits; AID 624126, 2012;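 active means activation above its plate's cutoff, the mean activation of sample wells plus 3 SD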
Target sequence (P08173 whole entry, looked up): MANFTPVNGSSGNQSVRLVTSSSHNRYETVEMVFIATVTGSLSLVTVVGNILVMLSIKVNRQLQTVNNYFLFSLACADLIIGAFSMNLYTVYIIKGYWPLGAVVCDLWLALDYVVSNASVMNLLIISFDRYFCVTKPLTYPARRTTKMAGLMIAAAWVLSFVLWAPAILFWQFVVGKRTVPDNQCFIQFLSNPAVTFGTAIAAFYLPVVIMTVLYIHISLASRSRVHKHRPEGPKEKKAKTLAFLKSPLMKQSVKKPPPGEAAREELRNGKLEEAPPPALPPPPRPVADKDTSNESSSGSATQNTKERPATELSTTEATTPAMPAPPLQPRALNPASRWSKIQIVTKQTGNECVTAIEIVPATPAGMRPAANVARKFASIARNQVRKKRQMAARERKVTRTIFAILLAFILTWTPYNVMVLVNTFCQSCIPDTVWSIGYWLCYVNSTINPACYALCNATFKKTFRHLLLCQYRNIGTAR
CHRM4 antagonist = human M4 muscarinic receptor antagonists, primary screen, CHO cells, Fluo-8 calcium fluorescence. Muscarinic acetylcholine receptor M4 (Homo sapiens), P08173. 360,000 compounds, 0.73% hits. CHO-hM4 cells, ACh EC80. AID 624125, 2012. inhibition, % at 3 µM;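 active means inhibition above its plate's cutoff, the mean inhibition of sample wells plus 3 SD, cut at about 27% in these data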;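 further: 0% = acetylcholine EC80 with DMSO and 100% = DMSO without agonist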
M1 ag = human M1 muscarinic receptor agonists, primary screen, Fluo-8 calcium fluorescence, CHO-K1 cells, HTS; activation, % at 3 µM; 360,000 compounds, 0.33% hits; AID 588814, 2011; CHO-K1 hM1, agonist mode; 0% DMSO, 100% acetylcholine EC100;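 active means activation above the run's mean compound activation plus 3 SD, cut at about 16% in these data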;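 further: peak over basal fluorescence ratio within a 140 s kinetic read after compound addition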
M4 ag = human M4 muscarinic receptor agonists, primary screen, CHO-K1 cells, Fluo-8 calcium fluorescence; CHO-K1 hM4/Gqi5; vehicle 0%, full acetylcholine response 100%; activation, % at 3 µM; 360,000 compounds, 0.14% hits;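 active means activation above the run mean over all test wells plus 3 SD, cut at about 32% in these data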;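 further: peak over basal fluorescence ratio per well then scaled between controls; 0% = DMSO wells and 100% = acetylcholine at EC100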
* = called active by the depositor. This is a sample that favours compounds with a hit; in the whole collection about 2.2% have one here.

What do the screens show for `CCN1C(=O)CSc2ccc(C(=O)NCCCN3CCOCC3)cc21`?
CHRM1 antagonist: -5.8; CHRM1 PAM: 4.6; CHRM4 PAM: 1.3; CHRM4 antagonist: 4.8; M1 ag: -13.8; M4 ag: 1.1

How did COC(=O)C1=NN(C(C)(C)CC(C)=O)C2C(=O)N(C3CCCCC3)C(=O)C12 (stereo not given) do in these assays?
CHRM1 antagonist: -4.4; CHRM1 PAM: 3.4; CHRM4 PAM: -11.1; CHRM4 antagonist: 2.5; M1 ag: -0.1; M4 ag: 0.4

How did O=C(C=Cc1ccc2c(c1)OCO2)c1ccccc1 do in these assays?
CHRM1 antagonist: -6.1; CHRM1 PAM: 1.1; CHRM4 PAM: -1.5; CHRM4 antagonist: -4.2; M1 ag: -2.5; M4 ag: 0.6

How did COc1cccc(-c2nc(CS(=O)(=O)CC(=O)NCCCc3ccccc3)c(C)o2)c1 do in these assays?
CHRM1 antagonist: 40.1*; CHRM1 PAM: -20.7; CHRM4 PAM: -15.6; CHRM4 antagonist: 25.6; M1 ag: -2.6; M4 ag: 0.1

What do the screens show for `CC(C)(C)OC(=O)N1CC=C2C(C#N)=C(N)C(C#N)(C#N)[C@H](c3cccnc3)[C@H]2C1`?
CHRM1 antagonist: -9.9; CHRM1 PAM: 5.8; CHRM4 PAM: 6.2; CHRM4 antagonist: 5.7; M1 ag: -3.3; M4 ag: 2.7

How did O=C(Nc1cccc(-c2cnc3ccccc3n2)c1)c1cccc(NC(=O)c2ccco2)c1 do in these assays?
CHRM1 antagonist: 35.0*; CHRM1 PAM: -14.9; CHRM4 PAM: -24.5; CHRM4 antagonist: 41.6*; M1 ag: 1.8; M4 ag: 20.1

Results for Cc1c(Cl)cccc1NC(=S)N1CCCN(Cc2ccccc2F)C1 ?
CHRM1 antagonist: 12.1; CHRM1 PAM: -6.8; CHRM4 PAM: -18.0; CHRM4 antagonist: -3.1; M1 ag: 3.3; M4 ag: 9.2

How did CN(CC(=O)NCc1ccco1)C(=O)C1CC(=O)N(c2ccc3c(c2)OCCO3)C1 (stereo not given) do in these assays?
CHRM1 antagonist: -21.0; CHRM1 PAM: 28.2*; CHRM4 PAM: 15.9; CHRM4 antagonist: -14.9; M1 ag: 1.9; M4 ag: 1.4

How did Cc1ccc(-c2csc(N3CCC[C@@H]3C(=O)NCCn3c(-c4ccncc4)nc4ccccc43)n2)cc1 do in these assays?
CHRM1 antagonist: 27.1; CHRM1 PAM: -10.2; CHRM4 PAM: -16.3; CHRM4 antagonist: 47.8*; M1 ag: -3.9; M4 ag: 12.6

How did CCN1/C(=C\C(=S)Nc2ccccc2)Sc2ccccc21 do in these assays?
CHRM1 antagonist: 8.5; CHRM1 PAM: -5.8; CHRM4 PAM: -4.0; CHRM4 antagonist: 2.9; M1 ag: -7.7; M4 ag: 3.1

Results for CCOc1ccccc1CN1CCN(Cc2ccc(C)o2)CC1CCO (stereo not given) ?
CHRM1 antagonist: 1.1; CHRM1 PAM: -7.4; CHRM4 PAM: -1.5; CHRM4 antagonist: -3.0; M1 ag: -12.0; M4 ag: 0.3

How did CC(C)N(CC#CCC(O)(c1ccccc1)C1CCCC1)CCO (stereo not given) do in these assays?
CHRM1 antagonist: 85.8*; CHRM1 PAM: -30.2; CHRM4 PAM: -16.9; CHRM4 antagonist: 13.8; M1 ag: -12.0; M4 ag: 1.6

What do the screens show for `O=C1NCCN1CCNS(=O)(=O)c1cc(C(F)(F)F)cc(C(F)(F)F)c1`?
CHRM1 antagonist: -4.9; CHRM1 PAM: 11.3; CHRM4 PAM: 8.2; CHRM4 antagonist: -2.2; M1 ag: 0.2; M4 ag: 0.7

What do the screens show for `CCOC(=O)N1CCN(CCC(=O)Nc2cccc(Cl)c2C)CC1`?
CHRM1 antagonist: 38.8*; CHRM1 PAM: -26.7; CHRM4 PAM: -9.6; CHRM4 antagonist: 1.9; M1 ag: 51.7*; M4 ag: 0.3

How did COCCn1cc(C(=O)c2ccccc2OCC(=O)Nc2cc(C)on2)cc(C#N)c1=O do in these assays?
CHRM1 antagonist: 7.3; CHRM1 PAM: 2.2; CHRM4 PAM: -3.4; CHRM4 antagonist: 3.9; M1 ag: -3.6; M4 ag: 0.1

How did CCN(CC)CCCCN1c2ccccc2Sc2ccccc21 do in these assays?
CHRM1 antagonist: 100.7*; CHRM1 PAM: -27.0; CHRM4 PAM: -17.3; CHRM4 antagonist: 73.1*; M1 ag: -6.8; M4 ag: 9.9

Results for CC1CCN(C(=O)c2ccc(N(C)S(C)(=O)=O)cc2)CC1 ?
CHRM1 antagonist: 1.8; CHRM1 PAM: -1.2; CHRM4 PAM: 0.9; CHRM4 antagonist: 2.7; M1 ag: -2.4; M4 ag: -0.1

Results for O=C(NCc1ccc2c(c1)OCO2)c1ccc2c(c1)N(Cc1c(F)cccc1Cl)C(=O)CS2 ?
CHRM1 antagonist: 39.9*; CHRM1 PAM: -26.1; CHRM4 PAM: -13.6; CHRM4 antagonist: 16.6; M1 ag: -12.4; M4 ag: 0.4

Results for O=C(NCc1cc(C(F)(F)F)ccc1Cl)c1cccc2c1C(=O)c1ccc(N3CCCCC3)cc1S2(=O)=O ?
CHRM1 antagonist: -7.4; CHRM1 PAM: 10.4; CHRM4 PAM: -0.9; CHRM4 antagonist: 5.4; M1 ag: -1.7; M4 ag: 5.2

What do the screens show for `CN(C)c1ccc(C(=O)Nc2cccc(S(=O)(=O)N3CCCC3)c2)cc1`?
CHRM1 antagonist: 46.4*; CHRM1 PAM: -24.8; CHRM4 PAM: -2.8; CHRM4 antagonist: 4.4; M1 ag: -7.0; M4 ag: 2.0

Results for CC(=O)C[C@H](O)CC(=O)[C@H]1OC(=O)CC/C=C\Cc2ccccc21 ?
CHRM1 antagonist: -6.9; CHRM1 PAM: 17.5; CHRM4 PAM: 25.3*; CHRM4 antagonist: -2.9; M1 ag: 2.0; M4 ag: 2.0

How did COc1ccccc1-c1sc2cc3c(cc2c1-c1ccc(OCCN2CCOCC2)cc1)OCO3 do in these assays?
CHRM1 antagonist: 24.6*; CHRM1 PAM: -11.5; CHRM4 PAM: -4.7; CHRM4 antagonist: 9.2; M1 ag: 0.5; M4 ag: 1.8

What do the screens show for `Cc1ccc(OCC(=O)Nc2ccc(S(=O)(=O)N3CCOCC3)cc2)c([N+](=O)[O-])n1`?
CHRM1 antagonist: -0.9; CHRM1 PAM: -0.3; CHRM4 PAM: -1.4; CHRM4 antagonist: -1.8; M1 ag: -7.8; M4 ag: 2.3

How did CC(C)N(C(=O)CSc1nc2c([nH]1)c(=O)n(C)c(=O)n2C)c1ccccc1 do in these assays?
CHRM1 antagonist: -8.3; CHRM1 PAM: 6.0; CHRM4 PAM: 16.9*; CHRM4 antagonist: -16.4; M1 ag: -2.6; M4 ag: 0.8

Results for Cc1ccc(-c2[nH]ncc2/C=N/n2c(COc3ccccc3)nc3ccccc3c2=O)cc1 ?
CHRM1 antagonist: 29.4*; CHRM1 PAM: -14.7; CHRM4 PAM: -5.7; CHRM4 antagonist: 0.3; M1 ag: -6.9; M4 ag: 9.7

How did O=C(Nc1ccccc1C(=O)O)c1cccc(NC(=O)c2ccc(Br)o2)c1 do in these assays?
CHRM1 antagonist: -27.3; CHRM1 PAM: 16.8; CHRM4 PAM: 18.4*; CHRM4 antagonist: -7.0; M1 ag: 2.9; M4 ag: -1.4
